Results: PubChem BioAssay (NCI)
This is part of a sample that, as a whole, favours compounds with a hit. Of some 83,000 tested, about 20% had one in any assay.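 In brief: 96-well plates, 48 h treatment, single concentration, percent growth endpoint.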 Unmarked numbers belong to inactive results. Activity calls are given as the source filed them. Rule for the calls: active = growth percent below 10; inactive = the rest.

Tests used:
Assay in all cases: NCI-60 one-dose screen, 48 h (100 = growth as untreated, 0 = no growth, -100 = all killed)
SK-MEL-2 melanoma = settings: 10 µM unless noted
EKVX NSCLC = settings: 10 µM unless noted
SN12C renal = settings: 10 µM unless noted
UO-31 renal = settings: 10 µM unless noted
TK-10 renal = settings: 10 µM unless noted
ACHN renal = settings: 10 µM unless noted
CAKI-1 renal = settings: 10 µM unless noted
A498 renal = settings: 10 µM unless noted
CCRF-CEM leukemia = settings: 10 µM unless noted
SR leukemia = settings: 10 µM unless noted
OVCAR-8 ovarian = settings: 10 µM unless noted
OVCAR-5 ovarian = settings: 10 µM unless noted
SK-OV-3 ovarian = settings: 10 µM unless noted
IGROV1 ovarian = settings: 10 µM unless noted
OVCAR-3 ovarian = settings: 10 µM unless noted
HS 578T breast = settings: 10 µM unless noted
NCI/ADR-RES ovarian = settings: 10 µM unless noted
MOLT-4 leukemia = settings: 10 µM unless noted
RPMI-8226 leukemia = settings: 10 µM unless noted
OVCAR-4 ovarian = settings: 10 µM

Compound | growth (SK-MEL-2 melanoma) | growth (EKVX NSCLC) | growth (SN12C renal) | growth (UO-31 renal) | growth (TK-10 renal) | growth (ACHN renal) | growth (CAKI-1 renal) | growth (A498 renal) | growth (CCRF-CEM leukemia) | growth (SR leukemia) | growth (OVCAR-8 ovarian) | growth (OVCAR-5 ovarian) | growth (SK-OV-3 ovarian) | growth (IGROV1 ovarian) | growth (OVCAR-3 ovarian) | growth (HS 578T breast) | growth (NCI/ADR-RES ovarian) | growth (MOLT-4 leukemia) | growth (RPMI-8226 leukemia) | growth (OVCAR-4 ovarian)
O=C(Nc1cccc2cccnc12)c1cc(C(=O)c2ccc(Cl)cc2)n2ccc(-c3ccncc3)cc12 | 112% | 107% | 101% | 81.4% | 108% | 99.7% | 83.4% | 90.5% | 115% | 125% | 97.8% | 98.9% | 92.1% | 89.1% | 111% | 89.6% | 105% | – | – | –
Nc1ccc2c(c1)Cc1cc(NC(=O)C(F)(F)F)ccc1-2 | 98.6% | 79.9% | 97.6% | 75.7% | 106% | 104% | 96.3% | 84.6% | – | 101% | 102% | 114% | 89.8% | 114% | 99.5% | 119% | 104% | 109% | 88.3% | 109%
COc1cc(C)cc2oc3oc(=O)c(C(=O)c4cc5cc(Br)ccc5o4)cc3c(=O)c12 | 114% | 100% | 97.6% | 72.7% | 121% | 95.8% | 91.8% | 92.2% | – | 102% | 104% | 98.9% | 114% | 92.8% | – | – | 110% | 106% | 120% | 110%
CC1(C)CC[C@]2(C(N)=O)CC[C@]3(C)C(=CC[C@@H]4[C@@]5(C)C/C(=C/c6cccnc6)C(=O)C(C)(C)[C@@H]5CC[C@]43C)[C@@H]2C1 | -57.5% [100 µM] (active) | 1.54% [100 µM] (active) | -58.8% [100 µM] (active) | -95.1% [100 µM] (active) | -14.8% [100 µM] (active) | -61.1% [100 µM] (active) | -30.6% [100 µM] (active) | -83.4% [100 µM] (active) | – | 8.68% [100 µM] (active) | -21.6% [100 µM] (active) | -64% [100 µM] (active) | 6.72% [100 µM] (active) | -29.5% [100 µM] (active) | – | 1.61% [100 µM] (active) | -25.7% [100 µM] (active) | -9.98% [100 µM] (active) | -37.1% [100 µM] (active) | –
Cc1cc[n+](CCCCCCCCCC[n+]2ccc(C)cc2)cc1 | 98.4% | 95.4% | 63.5% | 99.8% | 82.7% | 105% | 96.6% | 85% | – | 98.9% | 99% | 97.9% | 97.8% | 112% | – | 102% | 94.3% | 83.5% | 102% | 99.4%
CC(C)(C)OC(=O)N1C=C/C(=C\Cn2cc(-c3ccccc3)nn2)CC1 | 64% | 79.8% | 73.7% | 54.6% | 98.6% | 68.7% | 67% | 54.2% | – | 57.9% | 74.9% | 104% | – | 82.7% | 86.6% | 84.1% | 76.9% | 65.2% | 62.9% | 18%
COC(=O)c1cc(O)c2c(c1C(=O)OC)C[C@H]1[C@@H]3CC=C4C[C@@H](O)CC[C@]4(C)[C@H]3CC[C@]21C | 78.7% | 55% | 71.3% | 39.9% | 55% | 39.9% | 26.2% | 49.8% | 37.8% | 31.5% | 63.9% | 61.4% | 83.7% | 72.8% | 33.2% | 31.5% | 44.2% | – | – | –
CC(C)(C)c1cc(C(=O)Nc2ccccc2C(=O)NCCN)cc(C(C)(C)C)c1 | 20.3% | 17.8% | -30.8% (active) | 27.9% | 75.5% | -90.3% (active) | – | -11.6% (active) | -8.48% (active) | -28.6% (active) | -43.7% (active) | 27% | – | 46.8% | 18.9% | 75.3% | 23.2% | 20.6% | -25% (active) | 43.3%
CC(C)C1=NOC(=O)C1=Cc1cn(-c2ccccc2)nc1-c1ccc(Br)cc1 | 87% | 93.3% | 84.8% | 67.9% | 91.5% | 81.5% | – | 57% | 2.56% (active) | -23.1% (active) | 80.8% | 100% | 99.9% | 72.5% | 85.4% | 70.4% | 101% | -15.7% (active) | -29.6% (active) | 98.8%
